Bioassay records (PubChem BioAssay)
This is a sample that favours compounds with a hit; in the whole collection about 6.5% have one here.
Marburg entry inh: qHTS for inhibitors of binding or entry into cells for Marburg Virus | Marburg virus pseudotyped entry inhibition, cell reporter | Potency, µM (titrated, usually from 37.8 µM), without a hit: at the highest dose activity change, negative = inhibition, hits mostly inhibitors | hit rate 1.8% among 300,000; calls by dose curve; tested in HEK293 cells; note: potency is the fitted concentration of half-maximal effect
HCMV antiviral: qHTS Assay for inhibitors of the human cytomegalovirus (HCMV); HFF cells, HCMV-luciferase reporter, 72 h; active compounds read low; activity change, negative = inhibition, % at 57.5 µM; hit rate 4.5% among 410,000; in the data active = activity change below about -60%; inconclusive = no clear call, values can overlap the other calls; inactive = above about -39%
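After 16 h attachment at 37C, HFF cells received test compound and HCMV-luciferase (1 PFU/cell); reporter luminescence read 72 h later, data normalized against buffer-only and known inhibitor Salinomycin.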
Vaccinia Venus: qHTS for Stage-Specific Inhibitors of Vaccinia Orthopoxvirus: Venus Reporter Primary qHTS | Vaccinia virus Venus reporter expression, fluorescence | Potency, µM (top dose mostly 36.5 µM), for the others: top-dose activity change, negative = inhibition, hits mostly inhibitors | hit rate 0.46% among 330,000 | AID 720580, 2013; calls by dose curve; tested in A549 cells; note: potency is the fitted concentration of half-maximal effect; nearly all actives have a fitted effect of over 30% in size
FMDV antiviral: High Throughput Screening for Foot and Mouth Disease Virus Antivirals; FMDV antiviral cell-based qHTS; hit rate 1.2% among 410,000; Potency, µM (top dose mostly 57.9 µM), for the others: at the highest dose activity change, negative = inhibition, hits mostly inhibitors; calls by dose curve; tested in HEK293T cells; note: read-out not given here; potency is the fitted concentration of half-maximal effect; nearly all actives have a fitted effect of over 45% in size
Vaccinia mCherry: qHTS for Stage-Specific Inhibitors of Vaccinia Orthopoxvirus: mCherry Reporter Primary qHTS; AID 720579, 2013; Vaccinia virus mCherry reporter infection, fluorescence; Potency, µM (doses to about 36.5 µM), for the others: top-dose activity change, negative = inhibition, usual class: inhibitors; hit rate 0.63% among 310,000; calls by dose curve; tested in A549 cells; note: potency is the fitted concentration of half-maximal effect; nearly all actives have a fitted effect of over 35% in size
Lassa entry inh: qHTS for Inhibitors of binding or entry into cells for Lassa Virus. hit rate 1.2% among 300,000. AID 540256, 2011. Potency, µM (highest dose often 37.9 µM), for the others: at the top dose activity change, negative = inhibition, most hits filed as inhibitors. Lassa virus pseudotype entry inhibition, cell reporter; calls by dose curve; tested in HEK293 cells; note: potency is the fitted concentration of half-maximal effect; nearly all actives have a fitted effect of over 50% in size
* = called active by the depositor; i = inactive; ? = inconclusive; . = no result shown; ! = not active in a repeat; [ ] = dose if it differs, or a comment. % is set by controls: 0 for no effect and ±100 for the full control effect.

SMILES	Marburg entry inh	HCMV antiviral	Vaccinia Venus	FMDV antiviral	Vaccinia mCherry	Lassa entry inh
O=C1NCN(c2ccccc2)C12CCNCC2	0.1%	20.8	.	?	.	0.0%
O=C(NCc1ccccn1)c1cnn(-c2nccc(-c3cc4ccccc4o3)n2)c1C1CC1	.	.	-7.3%	-3.4%	-9.5%	.
CNC(=O)Nc1ccc(C(=O)N/N=C\C23CC[C@@H](O)CC2(O)CC[C@@H]2[C@@H]3CCC3(C)C(C4=CC(=O)OC4)CCC23O)cc1 (stereo not given in full)	.	-23.3	?	-15.3%	12.6µM*	.
O=C(OCc1cc(=O)n2nc(C3CC3)sc2n1)c1ccc(NC(=O)c2ccccc2Cl)cc1	.	-16.5	-5.6%	20µM*	?	?
CCn1c(-c2ccc(C)cc2)nn(CC(=O)NCCc2ccccc2)c1=S	8.91µM*	-103.5*	-25.3%	10.9%	-13.7%	?
CCN(CCCn1c(SCC#N)nc2ccccc2c1=O)c1ccccc1	9.2µM*	-0.7	.	?	.	?
O=C(Nc1ccc(C(=O)N2CCOCC2)cc1)c1ccccc1Cl	.	9.6	-1.6%	-5.0%	i	.
Cc1ccc(C(NC(=O)N2CCCCC2)=C(Cl)Cl)cc1F	-10.1%	-79.7*	.	?	.	1.9%
CCOC(=O)c1nnc(-c2cccs2)nc1Oc1ccc(Cl)cc1	2.1%[46.1 µM]	34.3	-22.6%	28.2µM*	-23.5%	5.4%
O=C(Nc1ccccn1)c1ccc(S(=O)(=O)N2CCCC2)cc1	-0.2%[46.1 µM]	16.8	-12.2%	35.6%	-8.1%	?
Cc1ccc(NC2=C/C(=N/S(=O)(=O)c3cccs3)c3ccccc3C2=O)cc1C	-6.7%	62.3	-12.0%	-18.3%	i	3.6%
COCCn1c(SCC(=O)c2ccc(F)cc2)nc2cc(C(=O)NC3CCCC3)ccc2c1=O	.	4.6	3.6%	0.0%	0.1%	10.8%[46.1 µM]
COc1ccc(-n2ncc3c(N(C)C4CCCCC4)ncnc32)cc1	.	-88.2*	-22.3%	10µM*	?	.
Cc1cc(N(C)C)cc(C)c1C=O	.	.	-11.1%	.	-12.1%	.
COc1ccc(S(=O)(=O)NCCC(=O)OCC(=O)c2ccc[nH]2)cc1[N+](=O)[O-]	.	-26.8	.	32.8%	.	.
CC(N)C(=O)NC1C2C(=C(O)CC(O)C2O)C(=O)OC1(C)C(Cl)Cl (stereo not given)	0.316µM*	-75.8*	1µM*	?	?	0.501µM*
COc1cc2c(CCNC(C)=O)c[nH]c2cc1Cl	?	-91.7*	-9.3%	-14.3%	-14.0%	0.1%
CCOc1ccc(C(=O)Nc2cc(C)on2)cc1	?	101.5	.	30.4%	.	?
O=C(COC(=O)CCc1ccc(S(=O)(=O)N2CCCCC2)cc1)Nc1cccc2ccccc12	-2.8%	-106.3*	-5.4%	-18.9%	i	5.3%
Cc1ccc(S(=O)(=O)CCc2nnc(NC(=O)CCl)s2)cc1C	?	-78.3*	-26.7%	-3.7%	-13.8%	?
C=CCOC(=O)C1=C(C)N(CC)C(=O)NC1c1ccccc1 (stereo not given)	-4.6%[14.2 µM]	.	.	.	.	.
CC(C)N1C(=O)/C(=C/c2nc3ccccc3c(=O)n2-c2ccccc2)c2ccccc21	?	-104.9*	-12.8%	28.2µM*	-2.5%	10µM*
COc1ccc(CN2CCN(c3ncc(C(=O)Nc4ccccc4)o3)C2=O)cc1	.	12.2	.	.	.	.
CC(=O)c1ccc(C(=O)Nc2nnc(-c3ccc(Cl)cc3)o2)cc1	.	-12.3	-18.5%	-9.2%	-15.2%	.
CN1CCN(S(=O)(=O)c2cccs2)CC1	-7.0%[46.1 µM]	1.0	-10.2%	-18.9%	i	2.3%
SMILES	Marburg entry inh	HCMV antiviral	Vaccinia Venus	FMDV antiviral	Vaccinia mCherry	Lassa entry inh
CCc1ccc(N(C(=O)c2snc(C(N)=O)c2N)C(C(=O)NC2CCCC2)c2ccco2)cc1 (stereo not given)	7.94µM*	?	-15.6%	5.5%	-18.2%	?
O=C(NCc1nnc(SCC(=O)N2CCCCC2)o1)c1ccc(F)cc1	6.4%	-84.9*	-5.9%	0.7%	-12.5%	5.2%
OC(CSc1ccccc1)CN1CCN(c2ccccc2)CC1 (stereo not given)	?	-102.2*	-11.8%	-10.2%	-19.8%	-7.0%
CC(C)(C)NCC(O)CON=C1c2ccccc2-c2ccccc21 (stereo not given)	10µM*	-5.3	?	?	?	.
CCN(CC)CC(C)(C)C(=O)/C=C/c1ccc(/C=C/C(=O)C(C)(C)CN(CC)CC)cc1	1.41µM*	0.8	11.2µM*	3.55µM*	?	3.55µM*
COCOCCn1cc(CN2CCS(=O)(=O)N(Cc3ccc(-c4ccc(Cl)c(Cl)c4)cc3)C(C)C2=O)nn1 (stereo not given)	.	?	12.6µM*	?	?	-7.2%[46.1 µM]
O=C(CCC(=O)Nc1nnc(C2CCCCC2)s1)NCc1ccccc1	.	13.4	.	2.6%	.	.
CC1=C(C(=O)OCC(C)C)C2(O)C(=O)c3ccccc3C2(O)N1 (stereo not given)	10.9%	-12.9	-3.9%	-22.2%	-13.2%	-23.0%
CC(NC(=O)C1CCN(S(=O)(=O)c2ccc(Br)s2)CC1)c1ccccc1 (stereo not given)	-6.8%[46.1 µM]	-13.4	-3.6%	4.9%	i	-26.4%[46.1 µM]
FC(F)(F)c1cccc(C2NCc3ccccc3-n3cccc32)c1 (stereo not given)	?	?	-25.3%	-17.6%	?	11.2µM*
Cc1ccc(S(=O)(=O)c2nc(Nc3ccccc3)sc2Cl)cc1	?	-73.9*	.	?	.	-28.2%
COc1ccc(C2(C)NC(=O)N(CC(=O)Nc3ccc(S(=O)(=O)N4CCCC4)cc3)C2=O)cc1 (stereo not given)	5.7%	5.1	-2.6%	-12.9%	-15.3%	-11.9%
COc1cc([N+](=O)[O-])cc(/C=N/NC(=O)c2ccc(NC(=O)c3ccc(C)cc3)cc2)c1O	1.12µM*	-101.6*	3.9%	?	0.5%	?
Cc1ccc(NC(=O)C2CCN(c3cnccn3)CC2)cc1	.	20.0	.	-13.9%	.	.
CN1OC[C@@H]2CN[C@H](c3ccc(-c4cccc(F)c4)cc3)C[C@@H]21	.	81.7	-18.1%	33.2%	-19.5%	.
CN(C)CCN(Cc1ccccc1)S(=O)(=O)c1ccc2[nH]c(=O)ccc2c1	.	11.1	2.1%	?	-2.6%	1.6%[46.1 µM]
Cc1ccc2c(c1)C(=C(C#N)C#N)CCN2	5.1%	?	207.0%	-18.4%	-23.8%	16.2%
O=C(N/N=C/c1ccc([N+](=O)[O-])s1)c1ccccc1Br	?	-77.4*	11.2µM*	.	?	?
CSc1nc(N)nc(SCCS(=O)(=O)c2ccc(Cl)cc2)c1C#N	?	-32.1	5.62µM*	?	2.51µM*	0.1%
CN(C)c1ccc(CN(C(=O)C2COc3ccccc3O2)C2CCS(=O)(=O)C2)cc1 (stereo not given)	-12.4%	-20.7	1.7%	9.7%	-5.5%	32.4%[14.3 µM]
